Compound activity (PubChem BioAssay)
CBX7 AlphaScr – CBX7 inhibition, primary AlphaScreen; O95931; AlphaScreen His6-CBX7 / biotin-H3K27me3 peptide binding; hits give low values; normalised signal (fraction of DMSO) (concentration not given with the values); actives 1.1% (n = 66,000); in the data active means normalised signal below about 0.5
Target sequence (O95931 whole entry, looked up): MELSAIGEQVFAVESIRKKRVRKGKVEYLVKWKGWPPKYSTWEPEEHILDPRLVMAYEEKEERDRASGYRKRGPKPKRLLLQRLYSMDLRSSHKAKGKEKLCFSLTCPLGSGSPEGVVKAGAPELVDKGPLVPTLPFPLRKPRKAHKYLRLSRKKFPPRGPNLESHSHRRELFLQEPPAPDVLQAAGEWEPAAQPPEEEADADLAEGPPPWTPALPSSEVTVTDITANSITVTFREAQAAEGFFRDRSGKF
Of the large screens only hits and unclear results are named; the others gave an inactive call; ! = not confirmed by another sample. Only a selection was taken, and hits are over-represented in it overall.

COc1ccccc1-c1cc2nc(C)c(CCC(=O)NC(C)c3ccccc3)c(C)n2n1 (stereo not drawn)	none
COc1ccc(OC)c(Nc2nc(-c3ccc(C)cc3)cs2)c1	none
Cc1cc(C)cc(NC(=O)CN(C)S(=O)(=O)c2cccc3cccnc23)c1	none
Cc1ccc(C)c2[nH]c(=O)c(CCNC(=O)c3c(F)cccc3F)cc12	none
CCOc1ccc2c(c1)c(=O)c(S(=O)(=O)c1ccccc1)cn2Cc1ccc(Cl)cc1	none
O=C(Nc1ccc(COCC(F)(F)F)cc1)Nc1ccc2snnc2c1	none
CCOC(=O)Cc1nnc2c(Nc3ccccc3C)nc3nonc3n12	none
Cc1ccc(NS(=O)(=O)c2ccc3c(c2)CCN3C(=O)C2CCC2)cc1	none
Cc1ccc(NC(=O)Nc2ccc(Cc3ccncc3)cc2)cc1C	none
COc1cc(Nc2nc(-c3ccc(-c4ccccc4)cc3)cs2)c(OC)cc1Cl	none
CC(C(=O)NCc1ccccn1)N1C(=O)COc2ccc(Cl)cc21 (stereo not drawn)	none
COc1ccccc1-n1cnc2cc(Nc3nnc(C)c4ccccc34)ccc21	none
NC(=O)c1oc2ccccc2c1NC(=O)c1ccc(S(=O)(=O)N2CCCCC2)cc1	none
CCCCCCC(C)n1c(-c2nonc2N)nc2ccccc21 (stereo not drawn)	none
Cc1ccc(-n2cc(-c3ccc4c(c3)OCO4)nc2SCC(=O)Nc2cc(C)cc(C)c2)cc1	CBX7 AlphaScr 0.49
COc1ccc(Cl)cc1NC(=O)c1c(NCc2cccs2)sc2c1CCCC2	none
COc1ccc(-n2ccnc2SCC(=O)Nc2ccccc2OC)cc1	none
CCOC(=O)N1CCN(c2c(NCCN3CCCCC3C)c(=O)c2=O)CC1 (stereo not drawn)	none
c1ccc(-c2csc(Nc3ncccn3)n2)nc1	CBX7 AlphaScr 0.0089
CCCCOc1cccc(-c2nc3c(C(=O)OC)c[nH]n3c2NC2CCCCCC2)c1	CBX7 AlphaScr 0.46
Cc1ccccc1NC(=O)c1ccc(S(=O)(=O)N2CCCCC2)cc1	none
Clc1ccc(-c2csc(Nc3ccc(Oc4ccccc4)cc3)n2)cc1	none
Cc1ccn2c(-c3csc(Nc4ccccc4C)n3)c(C)nc2c1	none
COc1ccc(-c2csc(Nc3cccc(O)c3)n2)cc1OC	none
Cc1ccc(CNC(=O)c2ccc3c(c2)N(Cc2ccccc2F)C(=O)c2ccccc2S3)cc1	none
CCc1nnc(NC(=O)c2ccc(S(=O)(=O)N3CCCc4ccccc43)cc2)o1	CBX7 AlphaScr 0.047
COC(=O)c1c[nH]n2c(NC3CCCC3)c(-c3ccc(OC)cc3)nc12	CBX7 AlphaScr 0.11
Brc1ccc2[nH]c3c(c2c1)CCCC3NCc1ccccc1 (stereo not drawn)	none
O=C(O)c1ccc(-c2nc(-c3cccc(Cl)c3)c(-c3ccccc3)[nH]2)cc1	none
COc1ccc(N2CCN(c3oc(COc4ccc(C)cc4)nc3C#N)CC2)cc1	CBX7 AlphaScr 0.48
Fc1ccc(-c2nc(-c3ccccc3)c(-c3cccs3)[nH]2)cc1	none
Cc1ccc(-n2ncc3c(NCc4ccccn4)ncnc32)c(C)c1	CBX7 AlphaScr 0.12
Cc1ccc(NC(=O)CS(=O)(=O)c2nc(-c3ccc4c(c3)OCO4)cn2-c2ccc(F)cc2)cc1	none
COc1ccc(C(=O)c2cn(Cc3ccc(F)cc3)c3ccccc3c2=O)cc1	none
CNCC(=O)Nc1c2c(nc3c1CCC3)CCCC2	CBX7 AlphaScr 0.49
O=C(COc1ccccc1Cl)Nc1nc2ccccc2s1	none
CCCNC(=O)c1nc(-c2ccccc2C)oc1C	none
Cc1cc(NS(=O)(=O)c2ccc(Nc3nc(-c4c(C)nc5ccccn45)cs3)cc2)no1	none
O=C(CCc1nc2sc3c(c2c(=O)[nH]1)CCCC3)NCc1ccccn1	CBX7 AlphaScr 0.34
CCCCNC(=O)C1c2cc(OC)c(OC)cc2C(=O)N2CCc3ccccc3C12 (stereo not drawn)	none
Cc1ccc(-c2nnc(Nc3ccc(C(=O)N4CCCCC4)cc3)c3ccccc23)cc1S(N)(=O)=O	none
COc1ccccc1Nc1cc(C(=O)NCCC(C)C)c2ccccc2n1	none
COc1ccc(OC)c(NC(=O)CSc2nccn2-c2ccccc2)c1	none
Cc1nc(C)c(-c2csc(Nc3ccc(N(C)C)cc3)n2)s1	CBX7 AlphaScr 0.054
C=CCn1c(C2CC(=O)N(c3c(C)cc(C)cc3C)C2)nc2ccccc21 (stereo not drawn)	none
COc1ccc(OC)c(NC(=O)c2c(NCc3cccs3)sc3c2CCCCC3)c1	CBX7 AlphaScr 0.43
COc1ccccc1Nc1cc(C(=O)NCCCN2CCCCCC2)c2ccccc2n1	none
CCCOc1ccc(N2C(=O)CC(N3CCC(C(N)=O)(N4CCCCC4)CC3)C2=O)cc1 (stereo not drawn)	none
Cc1cc(N2CCOCC2)nc2ccc(NC(=O)CCC(=O)NCCCN3CC(C)CC(C)C3)cc12 (stereo not drawn)	none
CCc1ccc(NC(=O)Cn2cc(S(=O)(=O)c3ccc(C)cc3)c(=O)c3ccccc32)cc1	none
COCCCNC(=O)c1cnc(Nc2ccc(C)c(Cl)c2)c2ccccc12	none
Cc1ccc(-n2ncc3c(NCCO)ncnc32)c(C)c1	none
Cc1cccc(C)c1NC(=O)CN1C(=O)COc2ccc(S(=O)(=O)N3CCC(C)CC3)cc21	none
CCN(C(=O)Cc1c(C(=O)O)[nH]c2ccccc12)c1cccc(C)c1	none
COc1ccccc1OCc1nc(C#N)c(N2CCN(c3ccccc3)CC2)o1	none
CCn1cnc2cc(NCc3cccc(OC)c3)ccc21	none
CCCOc1ccc(C(=O)N(Cc2ccc(CC)cc2)C2CCS(=O)(=O)C2)cc1 (stereo not drawn)	none
O=C1CC(c2nc3ccccc3n2Cc2ccccc2F)CN1Cc1ccccc1 (stereo not drawn)	none
Cc1cc(C)n(Cc2ccc(F)cc2)c(=O)c1C#N	none
COCCNc1nc(-c2ccccc2F)nc2ccccc12	none
N#Cc1nc(COc2ccccc2F)oc1N1CCN(Cc2ccccc2)CC1	CBX7 AlphaScr 0.46
O=C(O)c1ccc(Nc2nc(-c3ccncc3)cs2)cc1	none
CCOc1ccc(NC(=O)CC2C(=O)N(c3ccc(OC)cc3)C(=O)N2C(C)C)cc1 (stereo not drawn)	none
O=C(Nc1ccc(-c2noc(-c3cccc(Br)c3)n2)cc1)c1cccc(Cl)c1	none
COc1ccc(-c2csc(Nc3ccc(Oc4ccccc4)cc3)n2)cc1Br	CBX7 AlphaScr 0.42!
CC(=O)Nc1nc(C)c(-c2csc(Nc3ccc(Cl)cc3)n2)s1	none
Cc1ccc(NC(=O)C2CCN(C(=O)c3cc4sccc4n3Cc3ccc(F)cc3)CC2)c(C)c1	none
COc1ccccc1-n1cnc2cc(NCc3ccc(C(C)C)cc3)ccc21	CBX7 AlphaScr 0.2
COc1ccc(Cc2noc(-c3cc(-c4ccncc4)nc4ccccc34)n2)cc1	CBX7 AlphaScr 0.49
Cc1ccc(NC(=O)CSc2nnc(Cc3cc(=O)[nH]c(=O)[nH]3)n2-c2ccc(F)cc2)c(C)c1	none
COC(=O)c1c[nH]n2c(NC3CCCC3)c(-c3cccc(Br)c3)nc12	none
Cc1cccc(Nc2nc(-c3ccc(Cl)cc3)cs2)c1	none
Cc1cccc(CCNC(=O)C2CCN(S(=O)(=O)c3cccc4nonc34)CC2)c1	none
O=C1CCc2cc(S(=O)(=O)N3CCC(C(=O)Nc4ccc(F)c(F)c4)CC3)ccc2N1	none
Cc1ccc(Cl)cc1NC1c2ncccc2C(=O)N1Cc1ccc(F)cc1 (stereo not drawn)	none
Cc1nnc(NC(=O)c2ccc(S(=O)(=O)N3CC(C)OC(C)C3)cc2)o1 (stereo not drawn)	CBX7 AlphaScr 0.0066
Oc1ccc(-c2nc(-c3ccc(-c4ccccc4)cc3)c(-c3ccc(-c4ccccc4)cc3)[nH]2)cc1	none
O=C(CSc1ncn[nH]1)NCc1n[nH]c(=O)c2ccccc12	none
